The results in this text go back to the supplement of paper PMC10681739.

In this experiment the target is T1, ETS1 (UniProt P14921).
T1 sequence: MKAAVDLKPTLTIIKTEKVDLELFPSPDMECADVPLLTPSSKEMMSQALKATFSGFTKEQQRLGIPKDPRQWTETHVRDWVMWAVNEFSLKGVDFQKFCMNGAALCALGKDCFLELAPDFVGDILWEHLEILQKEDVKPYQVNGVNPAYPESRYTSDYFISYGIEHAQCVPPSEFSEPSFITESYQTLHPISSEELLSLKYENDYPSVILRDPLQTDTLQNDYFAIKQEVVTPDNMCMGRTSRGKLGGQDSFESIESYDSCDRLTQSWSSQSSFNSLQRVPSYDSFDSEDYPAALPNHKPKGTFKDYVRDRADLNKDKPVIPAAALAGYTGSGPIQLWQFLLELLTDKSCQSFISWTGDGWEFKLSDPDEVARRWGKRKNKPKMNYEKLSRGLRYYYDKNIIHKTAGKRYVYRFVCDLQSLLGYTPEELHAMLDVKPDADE
Put plainly: TF binding intensity (PBM fluorescence), negative control probe (arbitrary fluorescence units); higher = stronger binding. The procedure: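 gcPBM negative-control 36-bp genomic probes lacking TF binding sites. Each was incubated with recombinant human ETS1 or RUNX1 alone and detected by antibody fluorescence. Values are medians over replicate spots (4 spots for the ETS1-RUNX1 arrays, 3 for the ETS1-ETS1 array). The probes sit in constant array flanks that are not printed.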
As for “AGGTGCACGATGGGTGGGGAGCTGCTCAGGGCACTG (protein concentration 10 nM)”, the TF binding intensity worked out at 112.
As for “GTTGTTATGCAAGGTTGTGGTTTTTGCAGTCTTTTG (protein concentration 1 nM)”, the TF binding intensity was 498.
The figure for “CCTTTGTTAGTGATTTGTGGTAGCTAATGTCGTAAT (protein concentration 1 nM)” is 548; for “AAGGTTCTGATTCCGAGTCCCCTGAGGTGGCAGTGG (protein concentration 10 nM)” it is 111.
For “AGAGCCACAGTGTGGCTTGGCTGGTAAATTATTTGT (protein concentration 10 nM)” the value was 109; for “CATTAGATTCTCATAAGGAGCATAACCTAGATCCCT (protein concentration 10 nM)”, 104.
For “ATGGATAAGAATGTCTGTGGGTAGCTGTCTCCTCTT (protein concentration 1 nM)” the value was 444; for “GCTGGGGTTTGCTGCCTGGAGGCAGCCTGTCCAGGA (protein concentration 10 nM)”, 109.
Turning to “TCCTCAAAATTAAGGTGCGGTGCCAGGCGCAGTGGC (protein concentration 1 nM)”, the TF binding intensity came out at 374.
For “TTTAAAAAATCTACTCTGTCCCTTAAAAGGCCGTTT (protein concentration 10 nM)” the value was 107; for “TTTCTTCACACCACAAGCAGAGAGCAGCGAGAGAGA (protein concentration 10 nM)”, 136.
In the case of “CTCCCTCTCTCCCTCCCTCCCTCCCTCCCTCCCTTC (protein concentration 10 nM)”, the TF binding intensity is 230.
The figure for “TTATGAACTGTATCATGTGGTTTGAGTTTAATTTGG (protein concentration 1 nM)” is 487.
